The record followed here is PubChem BioAssay (NCATS).

Values joined by “and” are separate entries in the source; they are usually repeats but may differ in a detail not shown here. Equal values may be shown once. Inconclusive results are not listed. Active and inactive are the calls of the source. Calls follow the shape of the dose curve; as a rule, active = well fitted inhibition curve with a large enough effect; inconclusive = small, poorly fitted or top-dose-only effect; inactive = no such curve, though single readings can be large or run the other way.
% is scaled to controls: 0 for no effect and ±100 for the full control effect; potency is read from the fitted curve at half-maximal effect.

A short description of the experiment: Primary qHTS for inhibitors of nuclear receptor binding SET domain protein 2 (NSD2) in an RCH-ACV wild type WT cells (2C) (AID 1645877). Also: nearly all actives have a fitted effect of over 70% in size. To be noted: RCH-ACV (leukaemia line) NSD2 WT (2C) viability, CellTiter-Glo, 72 h; series mostly up to 44.9 µM; activity change, negative = cell killing: at the top concentration. A general note: Quantitative high-throughput screening tests each substance at several concentrations.
For `Cn1ncnc1COc1nn2c(-c3c(F)cccc3F)nnc2cc1C1CCC1`, the call was inactive.

In the case of `COC(=O)C1(C)CCC(=O)C2(C)c3c(O)cc(C(C)C)cc3C(O)C(OC(C)=O)C12` (centres undefined), the “activity change, negative = cell killing” value is -6.54% [at 17.3 µM] (inactive).

In the case of `CCc1[nH]c2ccc(OC)cc2c1CCN(C)C`, the “activity change, negative = cell killing” value was -12.4% (inactive).

Turning to `CN1C(=O)c2ccccc2NC(=O)[C@]12O[C@@H]2c1ccccc1`, the “activity change, negative = cell killing” value is -24.8% (inactive).

For the compound `COC1CC(OC2CCC3(C)C(=CCC4C3CCC3(C)C(C(C)OC5OC(COC6OC(CO)C(O)C(O)C6O)C(O)C(O)C5O)CCC43O)C2)OC(C)C1OC1OC(C)C(O)C(OC)C1O` (centres undefined), the activity change, negative = cell killing is 0.676% [at 9.23 µM] (inactive).

With `CCN1C[C@]2(COC)[C@H](O)C[C@H](OC)[C@]34[C@@H]5C[C@]6(O)[C@H](OC(=O)c7ccccc7)[C@@H]5[C@@](O)([C@H]([C@H](OC)[C@H]23)[C@@H]14)[C@@H](O)[C@@H]6OC`, the compound was called inactive.

`COc1cc(C(=O)O[C@H]2[C@@H]3C=CO[C@@H](O[C@@H]4O[C@H](CO)[C@@H](O)[C@H](O)[C@H]4O)[C@@H]3[C@@]3(CO)O[C@@H]23)ccc1O`: the “activity change, negative = cell killing” value is -23.3% [at 17.3 µM] (inactive).

With `CC(=O)OC1CC(O)C(C)(C)C2CC(OC(C)=O)C3(C)C(CCC4(C)C(c5ccoc5)C(=O)C5OC543)C12C` (centres undefined), the “activity change, negative = cell killing” value is -23.8% [at 17.3 µM] (inactive).

With `C=C[C@H]1[C@H](O[C@@H]2O[C@H](CO)[C@@H](O)[C@H](O)[C@H]2O)OC=C2C(=O)OCC[C@H]21`, the “activity change, negative = cell killing” value was 0.329% (inactive).

Regarding `COc1cc2c(cc1OC)[C@@]13CCN4CC5=CCO[C@H]6CC(=O)N2[C@H]1[C@H]6[C@H]5C[C@H]43`, the “activity change, negative = cell killing” value was -5.52% [at 17.3 µM] (inactive).

Take `CCN1CC2(COC)C3[C@@H](OC)C4C1C3(C1C[C@]3(O)[C@H](OC(=O)c5ccccc5)C1[C@]4(OC(C)=O)[C@@H](O)[C@@H]3OC)[C@H](OC)C[C@H]2O` (some centres undefined): the “activity change, negative = cell killing” value was 2.23% (inactive).

For the compound `CCN1C[C@]2(OC(=O)c3ccccc3NC(C)=O)CC[C@H](OC)[C@@]34[C@@H]2C[C@@H]([C@@H]13)[C@@]1(O)C[C@H](OC)[C@H]2C[C@@H]4[C@]1(O)[C@H]2OC`, the compound was classed as inactive.

As to `O=C(N1CCOCC1)N1CCN(c2ccc(Cl)cc2)CC1`, the “activity change, negative = cell killing” value was -10.2% (inactive).

On to `C1=C2CCCN[C@H]2[C@@H]2C[C@H]1[C@H]1CCCCN1C2`, for which the call was inactive.

Take `C=C1[C@@H]2CC[C@@]3(C)[C@H](c4ccoc4)OC(=O)C[C@]13O[C@H]1CC(=O)C(C)(C)[C@H](C(OC(C)=O)C(=O)OC)[C@]12C` (some centres undefined): the “activity change, negative = cell killing” value is -14.1% [at 17.3 µM] (inactive).

Consider `CCOc1ccccc1-n1c(C(C)N2CCN(C(=O)COc3ccc(Cl)cc3)CC2)nc2ccccc2c1=O` (centres undefined), for which the Potency was 365 nM (active) and 372 nM (active).

Consider `CN1C(=O)c2ccccc2NC(=O)C1Cc1ccccc1` (centres undefined), for which the “activity change, negative = cell killing” value is -18.7% (inactive).

`N#C[C@@H](O[C@@H]1O[C@H](CO[C@@H]2O[C@H](CO)[C@@H](O)[C@H](O)[C@H]2O)[C@@H](O)[C@H](O)[C@H]1O)c1ccccc1`: the “activity change, negative = cell killing” value was -31% [at 17.3 µM] (inactive).

`COC1=CC(=O)O[C@@H](/C=C/c2ccccc2)C1`: the “activity change, negative = cell killing” value was -6.64% (inactive).

As to `O=C(O)c1ccnc2cc(C(OCCN3CCCCC3)c3ccccc3Cl)[nH]c12` (centres undefined), the outcome was inactive.

For the compound `C=CC(C)(O)CC/C=C(\C)C(=O)O[C@H]1[C@H](O)[C@@H](CO)O[C@@H](OC(=O)[C@]23CCC(C)(C)CC2C2=CCC4[C@@]5(C)CC[C@H](O[C@@H]6O[C@H](CO[C@@H]7OC[C@H](O)[C@H](O)[C@H]7O[C@@H]7OC[C@@H](O)[C@H](O)[C@H]7O)[C@@H](O)[C@H](O)[C@H]6O)C(C)(C)C5CC[C@@]4(C)[C@]2(C)CC3)[C@@H]1OC1OC(C)C(O[C@@H]2OC[C@@H](O)[C@H](O[C@@H]3OC[C@@H](O)[C@H](O)[C@H]3O)[C@H]2O)C(O)C1O` (some centres undefined), the activity change, negative = cell killing is -28.4% [at 9.23 µM] (inactive).

For the compound `CN1C(=O)N(c2ccc(C#N)c(C(F)(F)F)c2)C(=O)[C@]1(CO)c1ccccc1`, the “activity change, negative = cell killing” value is -9.53% (inactive).

For the compound `CC(C)=C1CC[C@]23CO[C@H](C2)[C@@](O)(C(=O)O)CCC13` (some centres undefined), the “activity change, negative = cell killing” value was -17.1% (inactive).

Regarding `CN1CCC[C@@H]1Cc1c[nH]c2ccc(Nc3ncccc3[N+](=O)[O-])cc12`, the “activity change, negative = cell killing” value is -23.9% (inactive).

`CO[C@@H]1[C@H](O)[C@@H](O[C@@H]2C[C@H]3CC[C@@H]4C(CC[C@]5(C)[C@@H](C6=CC(=O)OC6)CC[C@]45O)[C@@]3(C)[C@H](O)C2)O[C@H](C)[C@@H]1O[C@@H]1O[C@H](CO)[C@@H](O)[C@H](O)[C@H]1O` (some centres undefined): the Potency is 304 nM (active).

As to `N#C/C(=C/c1ccc(O)c(O)c1)C(N)=S`, the Potency was 9200 nM (active).

For `COC1C(O)C(OC2CCC3(C=O)C(CCC4C3CCC3(C)C(C5=CC(=O)OC5)CCC43O)C2)OC(C)C1OC1OC(CO)C(O)C(O)C1O` (centres undefined), the Potency is 342 nM (active).

Regarding `COC1CC(OC2CCC3(C)C(CCC4C3CCC3(C)C(C5=CC(=O)OC5)C(OC(C)=O)CC43O)C2)OC(C)C1OC1OC(CO)C(O)C(O)C1O` (centres undefined), the Potency is 1210 nM (active).

On to `C=CC(C)(C)c1[nH]c2cccc3c2c1C[C@@H]1[C@@H]3[C@@H](OC(C)=O)[C@H](C)CN1C`, for which the “activity change, negative = cell killing” value was 1.05% (inactive).

With `COC(=O)C12C(=O)C(C)(O)C(=O)C1(C)C(C)=CC1C34CCC(OC3=O)C(C)(CO)C4CCC12C` (centres undefined), the “outcome” value was “inactive [at 17.3 µM]”.

Take `C[C@@]12C[C@@H](c3ccoc3)OC(=O)C1CC[C@]1(C)[C@H]2[C@H]2C=C[C@]1(O)C(=O)O2` (some centres undefined): the compound was called inactive.

Consider `COc1ccc2c(c1)/C(=C/c1cnc[nH]1)C(=O)N2`, for which the Potency is 18400 nM (active).

Take `C[CH2][Hg][S]c1ccccc1C(=O)O`: the Potency is 841 nM (active).

`C/C=C(\C)C(=O)OC1CC2C(C)(C)OC(=O)CC(OC(C)=O)C2(C)C2CC(OC(=O)C(C)C)C3(C)C(c4ccoc4)CC4OC43C12C` (centres undefined): the “activity change, negative = cell killing” value was -8.98% [at 17.3 µM] (inactive).

As for `CC(C)C1(OO)C=C2C(=O)CC3C(C)(C(=O)O)CCCC3(C)C2CC1` (centres undefined), the “activity change, negative = cell killing” value was -6.75% (inactive).

Take `CN1CCCC1CCOC(c1cc2nccc(C(=O)O)c2[nH]1)c1ccccc1Cl` (centres undefined): the “activity change, negative = cell killing” value is 4.79% (inactive).

As to `CC(=O)c1c(O)c(C)c(O)c(Cc2c(O)c3c(c(C(=O)/C=C/c4ccccc4)c2O)OC(C)(C)C=C3)c1O`, the “activity change, negative = cell killing” value is -15.6% (inactive).

In the case of `Cc1cc(C(=O)CN2CCCC2)c(C)n1-c1ccc(F)cc1`, the “activity change, negative = cell killing” value was -20.1% (inactive).

As for `COc1cc(CCNCc2ccccc2O)c(OC)cc1C#N`, the “activity change, negative = cell killing” value is -28.9% (inactive).
